Shown are actives, neighbours in structure and some others; about 9.1% of the full set was active somewhere.
D1 allo mod: D1 dopamine receptor (human) allosteric modulation. HEK293 D1, CRE-luciferase, dopamine EC30 potentiation; actives deviate in either direction. P21728. B-score at 10 µM. 58,000 compounds, 5.9% hits. AID 641;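 active = luminescence count or its row- and column-corrected plate score outside the 99.7% band of the plate's sample wells, on either side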
M1 antagonist: M1 muscarinic receptor (rat) antagonism; AID 628; P08482; CHO-M1 cells, Fluo-4 calcium, ACh EC80 antagonist mode; active compounds read low; B-score at 10 µM; 64,000 compounds, 3.4% hits;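 active = calcium fluorescence response, raw or row-and-column corrected B-score, differing from the plate sample mean either way at a set confidence level, mostly lower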
Target sequence (P08482 whole entry, looked up): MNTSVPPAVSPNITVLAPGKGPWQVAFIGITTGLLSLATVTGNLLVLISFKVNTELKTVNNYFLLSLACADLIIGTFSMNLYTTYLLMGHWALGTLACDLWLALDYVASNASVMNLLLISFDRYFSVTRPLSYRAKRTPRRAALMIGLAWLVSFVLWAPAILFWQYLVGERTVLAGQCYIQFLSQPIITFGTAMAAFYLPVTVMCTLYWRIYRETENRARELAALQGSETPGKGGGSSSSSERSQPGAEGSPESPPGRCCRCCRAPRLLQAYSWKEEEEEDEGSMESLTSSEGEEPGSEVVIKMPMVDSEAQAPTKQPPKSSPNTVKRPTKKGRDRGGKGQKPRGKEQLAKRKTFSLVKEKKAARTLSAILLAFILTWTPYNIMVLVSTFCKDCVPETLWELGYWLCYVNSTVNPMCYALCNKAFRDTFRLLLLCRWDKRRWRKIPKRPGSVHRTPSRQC
M1 ag: activates the M1 muscarinic receptor; CHO-M1 cells, Fluo-4 calcium fluorescence, agonist mode; active compounds read high; 64,000 compounds, 3% hits; B-score at 10 µM;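 active = fluorescence rise, raw or as B-score row- and column-corrected plate score, outside the 99.7% band of its plate's samples, either direction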
mHtt clearance: compounds clearing mutant huntingtin protein. HeLa Exon1htt(103Q)mCFP, aggregate imaging; zero = plate's median compound well. inhibition, % at 1.5 µM. 47,000 compounds, 0.42% hits. AID 853;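 active = inhibition of aggregate fluorescence above about 70%, also judged a hit by eye on the cell image, limit read from the data, passing the limit was not always enough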;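 note: cells exposed to compound for three days before fixation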
D1 mod confirm: confirmation of human D1 dopamine receptor allosteric modulators; shares compounds with D1 allo mod; HEK293 D1 CRE-luciferase, dopamine EC30 potentiation; active compounds read high; luminescence at 10 µM; 2,200 compounds, 88% hits; AID 642;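 active = luminescence in either of two replicates above the same-plate mean plus 3 SD of the low-dose dopamine control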
D1 no dopamine: activates D1 CRE-luciferase signal without dopamine present; shares compounds with D1 allo mod; HEK293 D1 CRE-luciferase, luminescence, no dopamine; active compounds read high; 1,900 compounds, 0.8% hits; luminescence at 10 µM; in the data active = luminescence above about 3900
Isoprot counter: isoproterenol response counter-screen activity for D1 modulators | 2,200 compounds, 63% hits | luminescence at 10 µM | HEK293 D1 CRE-luciferase, isoproterenol EC30 counter-screen; active compounds read high | shares compounds with D1 allo mod;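 active = luminescence in either replicate above plate mean of wells with a partly effective reference agonist dose plus 3 SD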;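 note: isoproterenol raises cAMP through native beta-adrenoceptor Gs so signal bypasses D1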
Numbers without * were called inactive.

What do the screens show for `COc1ccc(CCn2c(N)cc(=O)[nH]c2=S)cc1OC`?
D1 allo mod: 11*; M1 antagonist: 1.4; M1 ag: 0.97; mHtt clearance: -6; D1 mod confirm: 16604*; D1 no dopamine: 1548; Isoprot counter: 4956*

How did CC(C)Sc1nc2c(cnn2-c2ccccc2)c(=O)[nH]1 do in these assays?
D1 allo mod: 15*; M1 antagonist: -0.11; M1 ag: 0.32; D1 mod confirm: 15608*; D1 no dopamine: 1888; Isoprot counter: 3492*

Results for Fc1ccccc1Cn1nnc2c(NCCc3ccccn3)ncnc21 ?
D1 allo mod: 2.2; M1 antagonist: -0.83; M1 ag: -0.79

How did c1cncc(-c2nc3ccccc3o2)c1 do in these assays?
D1 allo mod: 0.97; M1 antagonist: -0.18; M1 ag: 0.68

How did CCCn1c(=O)n(C)c(=O)c2c3oc(=O)c(NC(=O)c4ccc(F)cc4)cc3[nH]c21 do in these assays?
D1 allo mod: 0.018; M1 antagonist: 0.34; M1 ag: 0.81

What do the screens show for `C#CCN(C#N)c1nc(NCC)nc(NC(C)C)n1`?
D1 allo mod: 17*; M1 antagonist: 1.1; M1 ag: -0.11; mHtt clearance: 48; D1 mod confirm: 18300*; D1 no dopamine: 1652; Isoprot counter: 5752*

How did CCCn1c(SCC(=O)Nc2sc(C)c(C)c2C(=O)OCC)nc2c1c(=O)n(C)c(=O)n2C do in these assays?
D1 allo mod: 6.5*; M1 antagonist: 0.043; M1 ag: -0.083; mHtt clearance: -1; D1 mod confirm: 8860*; D1 no dopamine: 1644; Isoprot counter: 2532

Results for FC(F)(F)c1nnc2ccc(N3CCCCCC3)nn12 ?
D1 allo mod: 3.5*; M1 antagonist: -1.7; M1 ag: -0.75; mHtt clearance: 49; D1 mod confirm: 8220*; D1 no dopamine: 1432; Isoprot counter: 3372*

What do the screens show for `O=C(c1cccs1)c1coc2ccc(O)c(CN3CCOCC3)c12`?
D1 allo mod: 18*; M1 antagonist: -0.44; M1 ag: 0.034; mHtt clearance: -52; D1 mod confirm: 20688*; Isoprot counter: 3180*

What do the screens show for `c1ccc(N2CCN(c3nc4ccccc4n4cnnc34)CC2)cc1`?
mHtt clearance: -22

How did COc1ccc(CCN(C)C(=O)N2CCOCC2)cc1OC do in these assays?
D1 allo mod: 0.0082; M1 antagonist: -0.39; M1 ag: 0.29; mHtt clearance: 31

Results for COc1ccc(Cl)cc1Nc1nc(N)nc(C(F)(F)F)n1 ?
mHtt clearance: 66

What do the screens show for `O=C(CSc1nc(Nc2ccccc2)nc(N2CCOCC2)n1)N1CCCC1`?
D1 allo mod: 5.6*; M1 antagonist: -0.44; M1 ag: 0.79; mHtt clearance: 13; D1 mod confirm: 9432*; D1 no dopamine: 1476; Isoprot counter: 3740*

How did Cc1ccc(C)c(NC(=O)c2nnn(Cc3ccccc3)c2N)c1 do in these assays?
D1 allo mod: 0.072; M1 antagonist: -0.18; M1 ag: 0.67

How did COc1ccc(CN2C(=O)NC3(CCCCCC3)C2=O)cc1F do in these assays?
M1 antagonist: -0.29; M1 ag: 0.0083

Results for Cc1cc(=O)[nH]c2ccccc12 ?
D1 allo mod: -0.034; M1 antagonist: 0.64; M1 ag: 0.59

What do the screens show for `CC(=O)Nc1cc(C(=O)N2CCOCC2)ccc1S(=O)(=O)c1ccc(C)cc1`?
D1 allo mod: 5.6*; M1 antagonist: 0.29; M1 ag: -0.44; mHtt clearance: -64; D1 mod confirm: 5968; D1 no dopamine: 1596; Isoprot counter: 2344

What do the screens show for `CCOC(=O)CNC(=O)CSc1ncnc2c1cnn2-c1ccccc1`?
D1 allo mod: -0.86; M1 antagonist: -0.94; M1 ag: -1.2; mHtt clearance: 2

What do the screens show for `CCOC(=O)c1c(NC(=O)CSc2n[nH]c(N)n2)sc(CC)c1C`?
D1 allo mod: 7.9*; M1 antagonist: -0.21; M1 ag: -1.5; D1 mod confirm: 14984*; D1 no dopamine: 1740; Isoprot counter: 4504*

Results for Cc1ccccc1OCc1nnc2c3cnn(C)c3ncn12 ?
D1 allo mod: 0.39; M1 antagonist: 0.47; M1 ag: -0.45

Results for CCOC(=O)Cc1[nH]nc2c1C(c1cccc(OC)c1OC)C(C#N)=C(N)O2 (configuration not stated) ?
D1 allo mod: 6.3*; M1 antagonist: 0.88; M1 ag: -0.00046; D1 mod confirm: 7976*; D1 no dopamine: 1640; Isoprot counter: 2760

What do the screens show for `CCOC(=O)N1CCN(C(=O)CCCn2c(=S)[nH]c3ccccc3c2=O)CC1`?
D1 allo mod: 3.1*; M1 antagonist: 1.4; M1 ag: 0.31; mHtt clearance: 13; D1 mod confirm: 8792*; D1 no dopamine: 1740; Isoprot counter: 2640

How did COc1ccc(N2CCN(c3nc4c(c(=O)[nH]c(=O)n4C)n3Cc3ccccc3Cl)CC2)cc1 do in these assays?
D1 allo mod: 1.1; M1 antagonist: -0.032; M1 ag: -0.36

How did C(=C\c1ccccc1)/CN1CCN(Cc2ccc3c(c2)OCCO3)CC1 do in these assays?
D1 allo mod: 0.21; M1 antagonist: -2.5; M1 ag: 0.37; mHtt clearance: 14

Results for CC(C)N(C(=O)c1ccc2nc3c4ccccc4c4ccccc4c3nc2c1)C(C)C ?
mHtt clearance: -14

What do the screens show for `CCCn1c(SCC(=O)Nc2ccccc2C(=O)OC)nc2c1c(=O)n(C)c(=O)n2C`?
D1 allo mod: 8.5*; M1 antagonist: -0.79; M1 ag: -0.056; mHtt clearance: 41; D1 mod confirm: 12220*; D1 no dopamine: 1740; Isoprot counter: 3848*

What do the screens show for `CCCOc1ccc(C(=O)Nc2ccc(N3CCN(C(C)=O)CC3)cc2)cc1`?
D1 allo mod: 3*; M1 antagonist: 0.0063; M1 ag: 0.87; mHtt clearance: 2; D1 mod confirm: 6192; D1 no dopamine: 1528; Isoprot counter: 2336

How did COc1ccc(OC)c(C2C(C(C)=O)=C(O)C(=O)N2CCC(=O)O)c1 (configuration not stated) do in these assays?
D1 allo mod: 2.7*; M1 antagonist: -0.0039; M1 ag: 0.43; mHtt clearance: -5; D1 mod confirm: 4144; D1 no dopamine: 1648; Isoprot counter: 2524

Results for Cc1ccc2cc(CN(CC3CCCO3)S(=O)(=O)c3c(C)ccc4nsnc34)c(=O)[nH]c2c1 (configuration not stated) ?
D1 allo mod: -0.06; M1 antagonist: -0.17; M1 ag: -0.73; mHtt clearance: 16

How did O=C(Nc1ccccc1C(F)(F)F)N1CCN(c2ccc3nnc(-c4ccc(F)cc4)n3n2)CC1 do in these assays?
D1 allo mod: 3.9*; M1 antagonist: 0.66; M1 ag: -0.13; D1 mod confirm: 7116*; D1 no dopamine: 1528; Isoprot counter: 3496*

Results for O=C(CSc1nc2ccccc2o1)Nc1nc2ccccc2s1 ?
D1 allo mod: 0.4; M1 antagonist: -0.38; M1 ag: -1.7; mHtt clearance: -44

How did COc1cc2c(cc1OC)C(C)N(C(=O)c1cc3n(n1)C(C(F)(F)F)CC(c1ccco1)N3)CC2 (configuration not stated) do in these assays?
D1 allo mod: 6*; M1 antagonist: -0.097; M1 ag: -0.2; mHtt clearance: -21; D1 mod confirm: 12888*; D1 no dopamine: 1708; Isoprot counter: 4328*
